Assays:
Assay in all cases: PBM binding z-score (relative to random genomic background probes); higher = stronger binding; sequences stand for … in GC…GCGATTGACAGCGTAGAATGAAGG
[1] = tested on: RARb homodimer (NR concentration 270 nM)
Outline: (§1)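 The probes on custom Agilent 4×180K protein-binding microarrays were double-stranded, with 34-nt variable regions bearing direct-repeat seeds, single-nucleotide variants, half-site ablations and random human genomic background sequences. Incubation lasted 1 h with ligand-free nuclear receptor dimers in PBS pH 7.4, 2% milk, 0.02% Triton X-100, 1 mM DTT, 0.2 mg/mL BSA and 0.4 mg/ml salmon testes DNA. Antibodies against each partner (one per run) detected bound dimers, and fluorescence scans were regression-normalized. Binding z-scores take the random background probes as reference.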

[2] = tested on: RARg:RXRa (NR concentration 270 nM, RXRa partner concentration 90 nM)
Outline: as §1

[3] = tested on: RARg homodimer (NR concentration 270 nM)
Outline: as §1

[4] = tested on: RXRa DBDmut IVT, anti-RXR (DBD mutation: RXRa K156A/R161A, NR concentration 90 nM)
Outline: as §1

[5] = tested on: RXRa homodimer (NR concentration 180 nM)
Outline: as §1

[6] = tested on: THRa:RXRa (NR concentration 90 nM, RXRa partner concentration 90 nM)
Outline: as §1

[7] = tested on: THRa homodimer (NR concentration 90 nM)
Outline: as §1

[8] = tested on: VDR homodimer (NR concentration 270 nM)
Outline: as §1

Row | Sequence | PBM binding z-score [1] | PBM binding z-score [2] | PBM binding z-score [3] | PBM binding z-score [4] | PBM binding z-score [5] | PBM binding z-score [6] | PBM binding z-score [7] | PBM binding z-score [8]
1 | TTACCAAGGTGAAAGGTCTTTGATGCACGCCTTG | 1.15 | 1.67 | 0.887 | -0.125 | 2.43 | 2.13 | 0.663 | -0.219
2 | CTAACTAGGTCAGAACAGGACAGTGAAGGATGAT | 2.03 | 1.85 | 3.26 | 0.797 | 1.07 | 3.55 | 0.222 | -0.144
3 | ATCTCTAGGTAACCAAGATCAGTGAATGCCGAAC | -0.128 | 0.35 | 0.445 | -0.167 | 0.343 | 0.734 | 0.469 | -0.138
4 | TAGCCTAGGTCATGAGCCAGTATACCACGCGAAC | 2.5 | 4.1 | 3.99 | 0.516 | 3.37 | 2.97 | 1.01 | 0.409
5 | CCTTACGGGTCAAAGTTATAGCACGGGTGGTACG | 2.72 | 4.74 | 3.89 | 1.42 | 5.29 | 2.3 | -0.124 | 1.46
6 | ACTCGGAGGACAAAGTTCAGAGCTACGCCAGTGA | 2.84 | 3.2 | 2.63 | 2.1 | 1.63 | 1.71 | -0.296 | 2.54
7 | ATCTCTAGGTAACAAGTTCATTGAAAGAGAGGAC | 2.29 | 2.04 | 1.72 | 2.49 | 1.8 | 2.14 | 1.24 | 5.08
8 | CCTACTGGGCCTTTCAGAGGTCATTGATCATATG | 3.64 | 3.43 | 2.71 | 0.749 | 3.84 | 3.04 | 1.36 | 2.8
9 | TTACGAAGGTGAGCTGAGGTCGTTGATCCAACTC | 1.6 | 1.37 | 1.23 | 0.439 | 1.27 | 4.56 | 1.78 | 2.57
10 | CGAACGAGCGCATGAGTTGATAGCAAATGCCGAT | -0.651 | -0.0221 | -0.247 | 0.162 | -0.236 | -0.516 | -0.891 | -0.0717
11 | CCTCGTTGGTCAGGAGGTCACACACCGGATATGA | 4.36 | 5.12 | 4.22 | 0.642 | 4.63 | 3.54 | 2.26 | 2.22
12 | ACTAGTTGGTCAGCAGAGGTCACACACAATTCGG | 5.13 | 5.03 | 5.13 | 1.14 | 5.43 | 4.52 | 2.95 | 3.3
13 | GATACTGGGTCAAGGCCAGAGTACGCGTATTGAT | 2.91 | 3.4 | 3.58 | -0.138 | 2.62 | 2.09 | 0.289 | 0.679
14 | CGTCCAAGGTCAAAGGTCAGTGAGGAGATGACGG | 5.41 | 8.78 | 8.47 | 3.92 | 10.4 | 4.81 | 2.98 | 4.41
15 | TAGCCTAGGTCACGCGGGCCAGTATAGTGTCGGC | 3.49 | 5.13 | 5.55 | 0.633 | 4.2 | 3.74 | 1.61 | 0.563
16 | ACAGATAGGTGATGAAGGTAACTCAGGCTATCAT | 0.0763 | 0.532 | 0.586 | -0.397 | 0.485 | 0.83 | -0.19 | -0.247
17 | GATACAGGGTCAGCTAGAGGCCAGATTATGGAAA | 3.59 | 6.4 | 4.49 | 1.25 | 4.05 | 3.2 | 0.619 | 0.715
18 | TCTAGTTGGTCACTGAGGTCACACACGACGGGTA | 4.59 | 4.76 | 4.83 | 1.56 | 5.14 | 4.47 | 5.09 | 4.16
19 | TCGATTAGGTTAGGGGCATTCAGAATGGCGTCGA | 1.25 | 0.511 | 0.723 | 1.34 | 0.857 | 1.33 | 0.776 | 1.08
20 | CCTGACGGGTCACTGACAGGTTATAGCATTTGGA | 2.98 | 5.4 | 4.25 | 1.04 | 4.25 | 2.44 | 0.0984 | 0.76
21 | CGTCCAAGGTCAGCAGATCAGTGAAAGCGACGTG | 3.69 | 4.89 | 5.8 | 2.42 | 3.8 | 3.42 | 2.11 | 0.793
22 | TCTTGTAGATCAAGCAGGTTAAGAGAGCCTGAGT | 0.0574 | -0.24 | -0.296 | 0.088 | 0.168 | 0.276 | -0.531 | -0.291
23 | CCTTACGGGTCAAGGTTAGAGCACGGGTGGTACG | 3.19 | 4.77 | 4.65 | -0.0809 | 4.97 | 2.94 | 0.656 | 1.05
24 | ATGTGTAGGTTAAGGGTCATTCAGGTTGGTTCGC | 4.06 | 4.95 | 3.99 | 2.14 | 6.33 | 3.69 | 2.32 | 5.37
25 | AGAACGAGGGCAATGAGTTGCTAGCACGGGTGGC | 0.949 | 0.847 | 1.24 | 1.67 | 0.545 | 0.677 | -0.316 | 1.49
26 | CCTATTCGTTGACCATAAGGGCAACCGAAGCTCG | 2.14 | 1.16 | 1.04 | 0.173 | 0.704 | 1.85 | 1.57 | 0.974

— the supplement of paper PMC6555819
